A selection: hits, their analogues and other compounds. The true share with any hit is near 4.7%.
D1 antag – Antagonist of Human D 1 Dopamine Receptor: qHTS; D(1A) dopamine receptor (Homo sapiens), P21728; HEK293 TREx D1 cells, calcium flux, dopamine EC80; stronger effect = lower value; activity change, negative = inhibition, % at 10 µM; actives 3.2% (n = 360,000); in the data active means activity change below about -30%
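Compound effects on dopamine-evoked calcium signalling were measured in tetracycline-induced HEK293 Trex D1 cells. Dopamine at EC80 followed a 180 s compound pre-read, and fluorescence was tracked kinetically for 180 s more.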
TRHR PAM – qHTS for Small Molecule Agonists and Allosteric Enhancers of Human TRH Receptor: Primary Screen for Enhancers; TRHR cells, fluo-8 calcium fluorescence, EC20 TRH enhancement; Thyrotropin-releasing hormone receptor (Homo sapiens), P34981; actives 0.66% (n = 360,000); enhancement, % at 2 µM; in the data active means enhancement above about 30%
Target sequence (P34981 whole entry, looked up): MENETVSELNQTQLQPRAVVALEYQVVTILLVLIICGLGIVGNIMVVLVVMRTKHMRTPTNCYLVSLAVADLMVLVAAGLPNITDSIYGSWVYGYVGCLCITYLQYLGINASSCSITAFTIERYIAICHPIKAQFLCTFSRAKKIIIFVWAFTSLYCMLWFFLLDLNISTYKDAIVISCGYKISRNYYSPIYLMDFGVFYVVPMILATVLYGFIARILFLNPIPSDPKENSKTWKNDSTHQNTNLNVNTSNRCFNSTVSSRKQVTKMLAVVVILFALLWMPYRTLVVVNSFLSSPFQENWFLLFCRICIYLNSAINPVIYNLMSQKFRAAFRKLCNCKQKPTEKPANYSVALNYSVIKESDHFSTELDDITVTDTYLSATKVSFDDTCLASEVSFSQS
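Enhancer read-out: after compound pinning and an initial kinetic agonist-mode read, an EC20 of TRH (10 nM final) was injected and fluo-8 calcium signal (Ex 480/Em 530) followed at 1 s/cycle for 100 cycles in TRHR-expressing cells.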
TRHR agonist – qHTS for Small Molecule Agonists and Allosteric Enhancers of Human TRH Receptor: Primary Screen for Agonists. TRHR cells, calcium flux fluo-8, FDSS agonist mode. activation, % at 2 µM. actives 0.18% (n = 360,000). AID 493084, 2011
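Steps: seed TRHR cells overnight; add fluo-8 no-wash Ca dye, RT 30 min–1.5 h; record 10 s baseline; pin-transfer compounds; monitor fluorescence 1 cycle/s for the agonist window. Calcium increases flag candidate agonists.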
D1 potentiator – Potentiators of Human D1 Dopamine Receptor: qHTS | HEK293 TREx D1 cells, calcium flux, dopamine EC20 potentiation | potentiation, % at 10 µM | actives 0.036% (n = 360,000) | D(1A) dopamine receptor (Homo sapiens), P21728; in the data active means potentiation above about 30%
D1 agonist – Allosteric Agonists of the Human D1 Dopamine Receptor: qHTS. actives 1% (n = 360,000). D(1A) dopamine receptor (Homo sapiens), P21728. activation, % at 2 µM. AID 504660, 2011. HEK293 T-REx D1 cells, calcium flux, agonist mode
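Tetracycline-induced HEK293 TREx D1 cells, force-coupled to calcium signalling, were dye-loaded with a no-wash calcium kit. Compound was pin-added after a 10 s baseline. Fluorescence was read kinetically at 1 cycle/s for 180 s, with calcium rises flagged as agonism.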
Numbers stand for hits; ! = a repeat was not active. Unless noted, no stated cut-off is given here; in the data, active means activation above about 30%; inactive means the rest.

`COCCNC(=O)CN1C(=O)c2cccnc2Sc2ccccc21` gave D1 antag inactive, TRHR PAM inactive, TRHR agonist inactive, D1 potentiator inactive and D1 agonist inactive.
COC(=O)c1ccc(NC(=O)CSc2ccccn2)cc1 was read as D1 antag inactive, TRHR PAM inactive, TRHR agonist inactive, D1 potentiator inactive and D1 agonist inactive.
For COc1ccc(C(=O)N2CCCC(Nc3ccc(C)c(C)c3)C2)c(OC)n1 (stereo not drawn) the results were D1 antag inactive, TRHR PAM inactive, TRHR agonist inactive, D1 potentiator inactive and D1 agonist inactive.
`CCO[C@@H]1OC(C(=O)N2CCN(C)CC2)=C[C@H](C(C)(C)C)[C@H]1CCCO` gave D1 antag inactive, TRHR PAM 35, TRHR agonist inactive, D1 potentiator inactive and D1 agonist inactive.
For Oc1cccc(Nc2nc(O)c(/C=C3\C=Nc4ccccc43)s2)c1 the results were D1 antag inactive, TRHR PAM inactive, TRHR agonist inactive, D1 potentiator inactive and D1 agonist 34.
`Cc1cccc(NC(=O)c2cccc(N3C(=O)C4CCC(C)CC4C3=O)c2)c1C` (stereo not drawn) gave D1 antag -49.3, TRHR PAM inactive, TRHR agonist inactive, D1 potentiator inactive and D1 agonist inactive.
For O=C(Nc1ccccc1)Nc1ccc2snnc2c1 the results were D1 antag -52, TRHR PAM inactive, TRHR agonist inactive, D1 potentiator inactive and D1 agonist inactive.
Screening CSc1nsc(NC(=O)Cc2ccccc2)n1 returned D1 antag inactive, TRHR PAM inactive, TRHR agonist inactive, D1 potentiator inactive and D1 agonist inactive.
For Cc1c(-c2nc3ccccc3[nH]2)cnn1C the results were D1 antag -30, TRHR PAM inactive, TRHR agonist inactive, D1 potentiator inactive and D1 agonist inactive.
Cc1cc(C(=O)NCc2cc(C)n(C)n2)sc1-c1ccccc1 was read as D1 antag -34, TRHR PAM inactive, TRHR agonist inactive, D1 potentiator inactive and D1 agonist inactive.
CCOC(=O)Cc1nnc(NC(=O)C(CC)Sc2nc(C)cc(C)n2)s1 (stereo not drawn) was read as D1 antag -36, TRHR PAM inactive, TRHR agonist inactive and D1 agonist inactive.
`Cc1c(-c2nsc(NC(=O)c3cccs3)n2)nnn1-c1ccc(Br)cc1` gave D1 antag inactive, TRHR PAM inactive, TRHR agonist inactive, D1 potentiator inactive and D1 agonist inactive.
Screening c1cnc(Sc2ccc3nnnn3n2)nc1 returned D1 antag inactive, TRHR PAM inactive, TRHR agonist inactive, D1 potentiator inactive and D1 agonist inactive.
Screening CC1CCN(CCCNC(=O)C2CCC(CNS(=O)(=O)c3cccc4nsnc34)CC2)CC1 (stereo not drawn) returned D1 antag inactive, TRHR PAM inactive, TRHR agonist inactive, D1 potentiator inactive and D1 agonist inactive.
Screening Cc1nnc(NC(=O)C(=O)c2cc(C)n(-c3ccc(C)c(C)c3)c2C)s1 returned D1 antag inactive, TRHR PAM inactive, TRHR agonist inactive, D1 potentiator inactive and D1 agonist inactive.
Cc1ccc(S(=O)(=O)NCCCC(=O)O)cc1 was read as D1 antag -32.0, TRHR PAM inactive, TRHR agonist inactive, D1 potentiator inactive and D1 agonist inactive.
Screening COC(=O)c1c(C)[nH]c(C(=O)CN(C)CC(=O)Nc2cccc(F)c2)c1C returned D1 antag inactive, TRHR PAM inactive, TRHR agonist inactive, D1 potentiator inactive and D1 agonist inactive.
Screening COc1ccc(/C=N/NC(=O)CO/N=C(\C)c2cccs2)cc1 returned D1 antag inactive, TRHR PAM inactive, TRHR agonist inactive, D1 potentiator inactive and D1 agonist inactive.
`COc1ccc(NC(=O)N2CCN(c3ccc([N+](=O)[O-])cc3)CC2)cc1` gave D1 antag inactive, TRHR PAM inactive, TRHR agonist inactive, D1 potentiator inactive and D1 agonist inactive.
For CC(C)c1ccc(NC(=O)C2(C)Cc3ccccc3C(=O)O2)cc1 (stereo not drawn) the results were D1 antag inactive, TRHR PAM inactive, TRHR agonist inactive, D1 potentiator inactive and D1 agonist inactive.
For S=C(Nc1ccccc1)N1N=CCC1c1ccccc1 (stereo not drawn) the results were TRHR PAM inactive, TRHR agonist inactive, D1 potentiator inactive and D1 agonist inactive.
Screening COc1ccc(-c2cc(C(=O)O)c3c(C)nn(-c4ccccn4)c3n2)cc1 returned D1 antag -40.1, TRHR PAM inactive, TRHR agonist inactive, D1 potentiator inactive and D1 agonist inactive.
For COc1ccccc1OCC(O)Cn1c(=N)n(Cc2ccccc2)c2ccccc21 (stereo not drawn) the results were D1 antag -61.5, TRHR PAM inactive, TRHR agonist inactive, D1 potentiator inactive and D1 agonist 47.3.
Screening COC(=O)c1ccc(NC(=O)CN2CCN(S(=O)(=O)c3cc(Cl)ccc3OC)CC2)cc1 returned D1 antag inactive, TRHR PAM inactive, TRHR agonist inactive, D1 potentiator inactive and D1 agonist 38.
Screening COc1cc2c(cc1OC)[C@@H]1Cc3ccc(OC)c(OC)c3CN1CC2 returned D1 antag -53, TRHR PAM inactive, TRHR agonist inactive, D1 potentiator inactive and D1 agonist inactive.
Screening Cc1ccc(NC(=O)C(=O)NCCN2CCN(C(=S)Nc3ccccc3)CC2)cc1 returned D1 antag -34, TRHR PAM inactive, TRHR agonist inactive, D1 potentiator inactive and D1 agonist inactive.
COc1cccc(CNC(=O)c2ccc(CS(=O)Cc3ccc(Cl)cc3)o2)c1 (stereo not drawn) was read as D1 antag inactive, TRHR PAM inactive, TRHR agonist inactive, D1 potentiator inactive and D1 agonist inactive.
For CCN(CC(=O)NCc1ccc(Cl)cc1)C(=O)c1ccc(C#N)cc1 the results were D1 antag inactive, TRHR PAM inactive, TRHR agonist inactive, D1 potentiator inactive and D1 agonist inactive.
CCCc1cc(=O)oc2cc(C)cc(O)c12 was read as D1 antag inactive, TRHR PAM inactive, TRHR agonist inactive, D1 potentiator inactive and D1 agonist inactive.
For COc1ccc(S(=O)(=O)N(CC(=O)NCCSc2ccccc2)c2ccc(Cl)cc2)cc1 the results were D1 antag inactive, TRHR PAM inactive, TRHR agonist inactive, D1 potentiator inactive and D1 agonist 36.

Assay outcomes: PubChem BioAssay, National Center for Advancing Translational Sciences (NCATS)
